In PubChem BioAssay (NCI):
“And” between values parts separate entries of the source, which are not always exact repeats. Equal entries are not always repeated. About 83,000 compounds went through this panel and 20% of them were active in at least one assay; those are over-represented in the sample as a whole.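 Method: cells in 96-well plates; compound added at one concentration; 48 h incubation; percent growth measured; values under 10 scored active.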 The source made the active and inactive calls.

Legend:
Test in all cases: NCI-60 one-dose screen, 48 h (100 = growth as untreated, 0 = no growth, -100 = all killed)
Conditions in all cases: 10 µM unless noted
HCT-15 colon = test system: HCT-15 colon
HT29 colon = test system: HT29 colon
SNB-75 CNS = test system: SNB-75 CNS
SNB-19 CNS = test system: SNB-19 CNS
U251 CNS = test system: U251 CNS
PC-3 prostate = test system: PC-3 prostate
SK-MEL-5 melanoma = test system: SK-MEL-5 melanoma
UACC-62 melanoma = test system: UACC-62 melanoma
LOX IMVI melanoma = test system: LOX IMVI melanoma
SK-MEL-28 melanoma = test system: SK-MEL-28 melanoma

Measured: growth

COC1=CC(c2ccc[nH]2)=N/C1=C\c1[nH]c(C)c(C(=O)Oc2ccccc2)c1C
active: HCT-15 colon -35.1% | HT29 colon -15.7% | SNB-75 CNS -16.6% | U251 CNS -16.5% | SK-MEL-5 melanoma -99.9% | UACC-62 melanoma -62.8% | LOX IMVI melanoma -86.1% | SK-MEL-28 melanoma -77.9%
inactive: SNB-19 CNS 20.9% | PC-3 prostate 17.6%

O=C1C=CC(=O)N1c1ccc2ccccc2c1
inactive: HCT-15 colon 56.3% and 91.1% | SNB-75 CNS 88.9% and 105% | SNB-19 CNS 103% and 107% | U251 CNS 95.9% and 96.5% | PC-3 prostate 91% and 90% | SK-MEL-5 melanoma 106% and 102% | UACC-62 melanoma 98.8% and 93.6% | LOX IMVI melanoma 91.6% and 77.6%
-42.9% (active) and 32.6% (inactive): HT29 colon

COc1ccc(CN2CCc3c(Cl)nc(N)nc3C2=O)c(OC)c1
active: HCT-15 colon -36.7% [100 µM] | HT29 colon -4.88% [100 µM] | SNB-75 CNS 4.5% [100 µM] | U251 CNS 4.76% [100 µM] | SK-MEL-5 melanoma -55.7% [100 µM] | UACC-62 melanoma -24.5% [100 µM] | LOX IMVI melanoma -29.7% [100 µM] | SK-MEL-28 melanoma -56.1% [100 µM]
inactive: SNB-19 CNS 33.9% [100 µM] | PC-3 prostate 12% [100 µM]

Cc1ccc(NC(=O)c2sc3nc(C)c(C(=O)c4ccccc4)cc3c2N)cc1
inactive: HCT-15 colon 83.1% | HT29 colon 102% | SNB-75 CNS 70.7% | SNB-19 CNS 83.3% | U251 CNS 88.5% | PC-3 prostate 92.2% | SK-MEL-5 melanoma 94.1% | UACC-62 melanoma 79.5% | LOX IMVI melanoma 94.9% | SK-MEL-28 melanoma 92%

CCC(=C(c1ccc(OCCCN(C)C)cc1)c1ccc(OCCCN(C)C)cc1)c1ccc(Cl)cc1
active: HCT-15 colon -83.3% | HT29 colon -74.5% | SNB-75 CNS -96.6% | SNB-19 CNS -88.3% | U251 CNS -83.4% | PC-3 prostate -66.2% | SK-MEL-5 melanoma -96.3% | UACC-62 melanoma -80% | LOX IMVI melanoma -84.3% | SK-MEL-28 melanoma -89.8%

CCCCCCCCCCCCC[C@H](O)C[C@H](O)[C@H](C)N
inactive: HCT-15 colon 97.8% [1.25 µM] | HT29 colon 103% [1.25 µM] | SNB-75 CNS 129% [1.25 µM] | SNB-19 CNS 104% [1.25 µM] | U251 CNS 85.2% [1.25 µM] | PC-3 prostate 97% [1.25 µM] | SK-MEL-5 melanoma 97.6% [1.25 µM] | UACC-62 melanoma 113% [1.25 µM] | LOX IMVI melanoma 90.8% [1.25 µM] | SK-MEL-28 melanoma 115% [1.25 µM]

CC1=C2[C@@H](CC1)[C@]1(C)O[C@@](C3CC3)(C[C@H]1OC(=O)CO)[C@H]2OC(=O)/C=C/c1ccccc1
inactive: HCT-15 colon 97% | HT29 colon 89.5% | SNB-75 CNS 88.2% | SNB-19 CNS 90% | U251 CNS 88.3% | PC-3 prostate 68% | SK-MEL-5 melanoma 92.9% | UACC-62 melanoma 73.1% | LOX IMVI melanoma 84%

O=C(CC1(O)C(=O)Nc2ccc(Br)cc21)c1ccc(Cl)cc1 (stereo not drawn)
inactive: HCT-15 colon 109% | HT29 colon 97.8% | SNB-75 CNS 81.8% | SNB-19 CNS 107% | U251 CNS 94.6% | PC-3 prostate 81.6% | SK-MEL-5 melanoma 96.8% | UACC-62 melanoma 98.1% | LOX IMVI melanoma 99.3% | SK-MEL-28 melanoma 120%

O=C1/C(=C/c2ccccc2)CN(C(=O)C(Cl)Cl)C/C1=C\c1ccccc1
inactive: SNB-75 CNS 43.9%
active: HCT-15 colon -24.2% | HT29 colon 5.46% | SNB-19 CNS -35.8% | U251 CNS -63.8% | PC-3 prostate -32.8% | SK-MEL-5 melanoma -32.3% | UACC-62 melanoma -66.4% | LOX IMVI melanoma -88.4% | SK-MEL-28 melanoma -25.7%

Cc1ccc(Cc2cnc(NC(=O)c3cc(C)oc3C)s2)cc1
inactive: HCT-15 colon 39.1% | HT29 colon 51.3% | SNB-75 CNS 76.6% | SNB-19 CNS 84.2% | U251 CNS 66.9% | PC-3 prostate 72.8% | SK-MEL-5 melanoma 93.6% | UACC-62 melanoma 47.6% | LOX IMVI melanoma 68.9% | SK-MEL-28 melanoma 81.3%

Cc1cccc(Cc2cnc(NC(=O)CCCOc3ccc(Cl)cc3)s2)c1
inactive: HCT-15 colon 24.6% | HT29 colon 11.6% | SNB-75 CNS 21.3% | SNB-19 CNS 27.6% | U251 CNS 14% | PC-3 prostate 42.5% | SK-MEL-5 melanoma 30.7% | UACC-62 melanoma 32.4% | LOX IMVI melanoma 35.6% | SK-MEL-28 melanoma 58.4%

COc1ccc(/C=C2/C(=O)N=C3N2NC(c2ccccc2)=CN3c2ccccc2)cc1
inactive: HCT-15 colon 109% | HT29 colon 109% | SNB-75 CNS 98.1% | SNB-19 CNS 97.7% | U251 CNS 99.4% | PC-3 prostate 96.1% | SK-MEL-5 melanoma 97.4% | UACC-62 melanoma 94.2% | LOX IMVI melanoma 87.8% | SK-MEL-28 melanoma 108%

Nc1nc(N)c2c(n1)NC(c1ccc(Cl)cc1)CC(c1cccc(Nc3ccncc3)c1)=N2 (stereo not drawn)
inactive: HCT-15 colon 71.5% | HT29 colon 21% | SNB-75 CNS 67.2% | SNB-19 CNS 61.8% | U251 CNS 34.6% | PC-3 prostate 38.2% | SK-MEL-5 melanoma 52.1% | UACC-62 melanoma 69.2% | LOX IMVI melanoma 25.4% | SK-MEL-28 melanoma 72.2%

Nc1ccc(/C=N/Nc2ccnc3c(N)cccc23)c2cccnc12
active: HCT-15 colon -49.7% | HT29 colon -22.5% | SNB-75 CNS -99.7% | U251 CNS -63.4% | LOX IMVI melanoma -90.9%
inactive: SNB-19 CNS 21.8% | PC-3 prostate 15.8% | SK-MEL-5 melanoma 83.1% | UACC-62 melanoma 89.5% | SK-MEL-28 melanoma 105%

O=C(N=Nc1c(O)[nH]c2ccccc12)Nc1ccccc1Cl
inactive: HCT-15 colon 68.1% | HT29 colon 101% | SNB-75 CNS 82% | SNB-19 CNS 91.1% | U251 CNS 92.2% | PC-3 prostate 92.5% | SK-MEL-5 melanoma 87.6% | UACC-62 melanoma 78.8% | LOX IMVI melanoma 96.5% | SK-MEL-28 melanoma 105%

COc1cc(C(=O)c2ccccc2C(=O)O)c(OC)c2c1CCCC2
inactive: HCT-15 colon 93.4% and 104% | HT29 colon 105% and 98.2% | SNB-75 CNS 94.1% and 87.4% | SNB-19 CNS 94.6% and 102% | U251 CNS 97% and 100% | PC-3 prostate 93.3% and 103% | SK-MEL-5 melanoma 96.6% and 97.5% | UACC-62 melanoma 96.1% and 101% | LOX IMVI melanoma 94.3% and 94.1% | SK-MEL-28 melanoma 102% and 113%

O=C(/C=C/C12c3ccccc3C(c3ccccc31)C1C(=O)NC(=O)C12)c1ccncc1 (stereo not drawn)
active: HCT-15 colon 4.66% | U251 CNS 7.81% | LOX IMVI melanoma -10.7%
inactive: HT29 colon 12.1% | SNB-75 CNS 13.7% | SNB-19 CNS 14.5% | PC-3 prostate 20.8% | SK-MEL-5 melanoma 27.6% | UACC-62 melanoma 23.4% | SK-MEL-28 melanoma 24.7%

CN(C)CCN1C(=O)c2c(c3c4ccccc4n4c3c3c2c2ccccc2n3C2CC(O)C(O)C4(C)O2)C1=O (stereo not drawn)
inactive: HCT-15 colon 15.5% | SNB-75 CNS 23.3% | SNB-19 CNS 17.1% | U251 CNS 17.9% | PC-3 prostate 30.2% | SK-MEL-5 melanoma 34.4% | UACC-62 melanoma 21.8% | SK-MEL-28 melanoma 64.5%
active: HT29 colon 6.62% | LOX IMVI melanoma 1.87%

CCOc1ccc(C(=O)Cc2ccccc2)cc1
inactive: HCT-15 colon 98.2% and 110% | HT29 colon 104% and 111% | SNB-75 CNS 101% and 113% | SNB-19 CNS 101% and 102% | U251 CNS 108% and 101% | PC-3 prostate 102% and 110% | SK-MEL-5 melanoma 106% and 98.5% | UACC-62 melanoma 98.2% and 106% | LOX IMVI melanoma 102% and 106% | SK-MEL-28 melanoma 115% and 109%

COc1ccccc1/C=C/C(=O)/C=C/c1ccccc1OC
active: HCT-15 colon -2.72% and -27.6% | HT29 colon -42.7% and -16.4% | U251 CNS -81% and -40.1% | SK-MEL-5 melanoma -89.4% and -77% | UACC-62 melanoma -61.6% and -64.3% | LOX IMVI melanoma -60.1% and -53.8% | SK-MEL-28 melanoma -58.9% and -57.8%
0.508% (active) and 17% (inactive): PC-3 prostate
inactive: SNB-75 CNS 45.2% and 12.6% | SNB-19 CNS 33.5% and 38.5%

COc1ccc(-c2c[nH]c(C(=O)O)c2-c2cc(OC)c(OC)c(OC)c2)cc1
active: SNB-75 CNS -15.5%
inactive: HCT-15 colon 31.7% | HT29 colon 14.7% | SNB-19 CNS 41.3% | U251 CNS 49.5% | PC-3 prostate 32.8% | SK-MEL-5 melanoma 19.2% | UACC-62 melanoma 37.7% | LOX IMVI melanoma 47.2% | SK-MEL-28 melanoma 61.7%

COc1cc(/C=C/C(=O)c2ccc(NC(=O)CSc3nnc(-c4cc(-c5ccccc5)nc5ccccc45)n3-c3ccccc3)cc2)cc(OC)c1OC
inactive: HCT-15 colon 65.9% | HT29 colon 54.7% | SNB-75 CNS 104% | SNB-19 CNS 95.1% | U251 CNS 94% | PC-3 prostate 81.6% | SK-MEL-5 melanoma 87% | UACC-62 melanoma 71.9% | LOX IMVI melanoma 89.4% | SK-MEL-28 melanoma 101%

CCN1CCN(CC(=O)Nc2nc3ccc(NCc4ccc(C)cc4)cc3s2)CC1
active: HCT-15 colon 1.79% | UACC-62 melanoma -57.1% | LOX IMVI melanoma -42.4%
inactive: HT29 colon 14.5% | SNB-75 CNS 91.6% | SNB-19 CNS 81.6% | U251 CNS 60.2% | PC-3 prostate 56% | SK-MEL-5 melanoma 40.7% | SK-MEL-28 melanoma 53.4%

COc1ccc2c(c1)CCNC21C(=O)Nc2c(Br)cc(Br)cc21 (stereo not drawn)
inactive: HCT-15 colon 104% | HT29 colon 104% | SNB-75 CNS 70.6% | SNB-19 CNS 91.5% | U251 CNS 96.7% | PC-3 prostate 97.9% | SK-MEL-5 melanoma 98.4% | UACC-62 melanoma 86.6% | LOX IMVI melanoma 102% | SK-MEL-28 melanoma 101%
